The source made the active and inactive calls.
Key:
[1] = test system: Plasmodium falciparum Sir2 (PF13_0152, Sir2A); test: pfSir2 binders on small-molecule microarrays, primary screen, biochemical, small-molecule microarray, 635 nm fluorescence (AID 1098); details: small-molecule microarray binding, fluorescence 635 nm; higher = more signal;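 also: score merges spot fluorescence intensity with its signal-to-noise ratio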
[2] = small-molecule microarray binders of probe aDKK1, primary screen, biochemical, biotinylated probe, 635/667 nm fluorescence (AID 1099); details: higher = more signal;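 also: score merges 667nm spot fluorescence with signal to noise across triplicate slides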
[3] = small-molecule microarray binders of probe aCHRDL2, primary screen, biochemical, biotinylated probe, 635/667 nm fluorescence (AID 1100); details: higher = more signal
[4] = splicing luciferase reporter signal modulators, primary screen, spliceosome inhibition project, cell-based, HEK293, splice +/- reporter (AID 1101); details: luminescence, 24 h, higher = more signal, called active from +8 up or from −8 down;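 also: HEK293 cells carrying a splicing-competent luciferase reporter gene; test concentration not given here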
[5] = biological target: Fibroblast growth factor 10 (Homo sapiens) (UniProt O15520); test: FGF10 binders on small-molecule microarrays, primary screen, biochemical, small-molecule microarray, 635 nm fluorescence (AID 1102); details: FGF10 binding, fluorescence 635 nm, higher = more signal
[6] = test system: glycogen synthase kinase-3 (GSK3A per assay name; protocol says GSK3B); test: GSK3 binders on small-molecule microarrays, primary screen, biochemical, small-molecule microarray, 635 nm fluorescence, GSK3A (AID 1103); details: small-molecule microarray binding, fluorescence 635 nm; higher = more signal; also: the record names both GSK3A and GSK3B
[7] = biological target: Epidermal growth factor receptor (Homo sapiens) (UniProt P00533); test: EGFR binders on small-molecule microarrays, primary screen, biochemical, small-molecule microarray, 635 nm fluorescence (AID 1104); details: EGFR binding, higher = more signal;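 also: score merges 667 nm emission intensity with spot signal to noise over triplicate slides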
[8] = biological target: Follistatin-related protein 3 (Homo sapiens) (UniProt O95633); test: FSTL3 binders on small-molecule microarrays, primary screen, biochemical, small-molecule microarray, 635 nm fluorescence (AID 1105); details: FSTL3 binding, higher = more signal;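 also: score merges emission near 667 nm and signal to noise per printed spot across three slides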
[9] = biological target: Dickkopf-related protein 1 (Homo sapiens) (UniProt O94907); test: DKK1 binders on small-molecule microarrays, primary screen, biochemical, small-molecule microarray, 635 nm fluorescence scan (AID 1106); details: DKK1 binding, higher = more signal;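 also: score merges emission near 667 nm with signal to noise over three replicate slides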
[10] = test system: Inhibin beta A chain (activin A); test: INHBA (activin A) binders on microarrays, primary screen, biochemical, small-molecule microarray, 635 nm fluorescence scan (AID 1107); details: small-molecule microarray binding, higher = more signal;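 also: mouse activin A protein probed at 4.33 µg/mL on printed slides; score merges bound-protein fluorescence near 667 nm with spot signal-to-noise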
[11] = test system: Human papillomavirus type 1a protein E7 (residues 44-93); test: HPV1a E7 fragment binders on microarrays, primary screen, biochemical, small-molecule microarray, residues 44-93, 635 nm fluorescence (AID 1108); details: small-molecule microarray binding, fluorescence 635 nm; higher = more signal;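 also: E7 fragment applied at 1 µg/mL in TBST for 1 h at 4 C; score combines spot fluorescence with its signal to noise ratio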
[12] = modulators of HCV replicon luciferase signal, primary screen, HCV replication inhibitor project, Huh7 cells, luciferase reporter (AID 1109); details: 48 h, higher = more signal;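 also: huh7 hepatoma cells harbouring a luciferase neomycin HCV replicon reporter; luciferase luminescence as measure of HCV replicon replication; test concentration not given here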
[13] = biological target: Left-right determination factor 2 (Homo sapiens) (UniProt O00292); test: LEFTY2 binders on small-molecule microarrays, primary screen, biochemical, small-molecule microarray, 635 nm fluorescence scan (AID 1110); details: LEFTY2 binding, higher = more signal
[14] = biological target: Calmodulin-1 (Homo sapiens) (UniProt P0DP23); test: CALM1 binders on microarrays, EGTA buffer, profiling panel, biochemical, small-molecule microarray, Cy5-labelled CALM1 (AID 1111); details: Cy5-CALM1 binding fluorescence, higher = more signal;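 also: labelled calmodulin applied in Tris saline Tween buffer holding calcium plus EGTA and DTT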
[15] = biological target: Calmodulin-1 (Homo sapiens) (UniProt P0DP23); test: calcium-bound CALM1 binders on microarrays, profiling panel, artefact control for SMM control-protein annotation, biochemical, small-molecule microarray, Cy5-labelled CALM1, plus calcium (AID 1112); details: Cy5-CALM1 binding fluorescence, higher = more signal;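 also: score merges spot fluorescence with signal to noise from triplicate slides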
[16] = small-molecule microarray binders of probe aWnt5a, primary screen, biochemical, biotinylated probe, 635/667 nm fluorescence (AID 1113); details: higher = more signal;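 also: score merges 667 nm fluorescence intensity with signal-to-noise per printed feature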
[17] = small-molecule microarray binders of probe aShh, primary screen, biochemical, biotinylated probe, 635/667 nm fluorescence (AID 1114); details: higher = more signal;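 also: probe is biotin-labelled aShh protein from a stem cell growth factor screen; measures binding of labelled protein to compounds printed on the slide; score merges feature fluorescence at 667 nm with signal-to-noise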
[18] = small-molecule microarray binders of probe aNog, primary screen, biochemical, biotinylated probe, 635/667 nm fluorescence (AID 1115); details: higher = more signal;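 also: probe is biotinylated aNog protein used at 0.15 µg/mL for 1 h at 4 C; z-score combines 667 nm fluorescence of each spot with its signal to noise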
[19] = biological target: Torsin-1A-interacting protein 1 (Homo sapiens) (UniProt Q5JTV8); test: LAP1 binders from COS7 cell lysate, primary screen, small-molecule microarray, 635/667 nm fluorescence (AID 1116); details: COS7-hLAP1 lysate binding, 635 nm fluorescence, higher = more signal
[20] = biological target: Alpha-bungarotoxin (Bungarus multicinctus) (UniProt P60615); test: alpha-bungarotoxin binders on microarray, profiling panel, artefact control for SMM control protein annotation, biochemical, small-molecule microarray, Alexa647 label, 635/667 nm fluorescence (AID 1117); details: alpha-BTX-A647 binding fluorescence, higher = more signal
Sequence of Alpha-bungarotoxin (Bungarus multicinctus) (P60615 whole entry, looked up): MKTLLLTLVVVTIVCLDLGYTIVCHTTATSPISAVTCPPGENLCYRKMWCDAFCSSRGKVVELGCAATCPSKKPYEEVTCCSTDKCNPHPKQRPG

Sequence of Epidermal growth factor receptor (Homo sapiens) (P00533 whole entry, looked up): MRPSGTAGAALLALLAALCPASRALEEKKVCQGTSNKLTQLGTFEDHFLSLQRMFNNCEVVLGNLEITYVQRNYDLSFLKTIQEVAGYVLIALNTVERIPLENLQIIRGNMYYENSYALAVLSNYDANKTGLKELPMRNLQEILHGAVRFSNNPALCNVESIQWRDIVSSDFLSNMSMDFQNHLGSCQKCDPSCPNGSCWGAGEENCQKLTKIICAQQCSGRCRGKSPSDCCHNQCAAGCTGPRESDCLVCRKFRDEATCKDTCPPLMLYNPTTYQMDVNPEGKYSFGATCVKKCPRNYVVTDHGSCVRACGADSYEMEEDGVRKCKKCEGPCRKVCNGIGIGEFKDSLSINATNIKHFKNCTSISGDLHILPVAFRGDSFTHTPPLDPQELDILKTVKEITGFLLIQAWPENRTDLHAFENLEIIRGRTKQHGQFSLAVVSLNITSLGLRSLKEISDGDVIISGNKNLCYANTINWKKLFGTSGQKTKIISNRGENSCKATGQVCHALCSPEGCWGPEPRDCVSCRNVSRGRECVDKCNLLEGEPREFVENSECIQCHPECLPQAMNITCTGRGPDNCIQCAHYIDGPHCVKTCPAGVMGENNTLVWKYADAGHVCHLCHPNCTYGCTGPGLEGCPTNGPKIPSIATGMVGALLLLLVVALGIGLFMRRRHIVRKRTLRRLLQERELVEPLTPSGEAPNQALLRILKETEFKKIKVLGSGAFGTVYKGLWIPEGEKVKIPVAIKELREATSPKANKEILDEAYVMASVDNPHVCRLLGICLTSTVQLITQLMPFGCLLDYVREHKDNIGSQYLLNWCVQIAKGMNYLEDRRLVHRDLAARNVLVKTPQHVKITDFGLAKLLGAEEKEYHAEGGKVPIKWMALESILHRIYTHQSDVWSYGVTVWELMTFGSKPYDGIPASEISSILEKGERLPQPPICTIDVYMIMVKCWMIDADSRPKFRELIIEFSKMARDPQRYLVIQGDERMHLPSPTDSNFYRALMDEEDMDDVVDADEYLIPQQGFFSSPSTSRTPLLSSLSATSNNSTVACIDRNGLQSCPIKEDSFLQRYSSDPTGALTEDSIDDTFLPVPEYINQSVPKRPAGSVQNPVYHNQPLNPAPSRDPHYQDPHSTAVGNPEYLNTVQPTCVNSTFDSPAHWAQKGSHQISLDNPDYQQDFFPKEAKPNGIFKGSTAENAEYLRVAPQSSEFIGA
Sequence of Torsin-1A-interacting protein 1 (Homo sapiens) (Q5JTV8 whole entry, looked up): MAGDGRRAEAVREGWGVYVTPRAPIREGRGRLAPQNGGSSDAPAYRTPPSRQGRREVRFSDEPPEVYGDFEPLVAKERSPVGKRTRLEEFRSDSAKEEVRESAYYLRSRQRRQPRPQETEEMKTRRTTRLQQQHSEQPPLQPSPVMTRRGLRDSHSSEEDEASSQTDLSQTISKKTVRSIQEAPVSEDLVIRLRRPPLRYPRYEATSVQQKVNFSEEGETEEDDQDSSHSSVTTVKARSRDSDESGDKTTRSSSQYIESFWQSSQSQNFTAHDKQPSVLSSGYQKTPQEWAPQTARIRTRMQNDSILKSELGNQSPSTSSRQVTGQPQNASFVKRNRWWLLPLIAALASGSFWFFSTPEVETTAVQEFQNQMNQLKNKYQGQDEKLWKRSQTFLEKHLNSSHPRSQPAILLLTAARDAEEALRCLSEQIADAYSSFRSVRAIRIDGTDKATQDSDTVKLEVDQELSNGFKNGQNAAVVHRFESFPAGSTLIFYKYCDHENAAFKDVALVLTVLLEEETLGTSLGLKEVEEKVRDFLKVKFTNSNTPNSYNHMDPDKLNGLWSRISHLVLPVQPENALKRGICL
Sequence of Dickkopf-related protein 1 (Homo sapiens) (O94907 whole entry, looked up): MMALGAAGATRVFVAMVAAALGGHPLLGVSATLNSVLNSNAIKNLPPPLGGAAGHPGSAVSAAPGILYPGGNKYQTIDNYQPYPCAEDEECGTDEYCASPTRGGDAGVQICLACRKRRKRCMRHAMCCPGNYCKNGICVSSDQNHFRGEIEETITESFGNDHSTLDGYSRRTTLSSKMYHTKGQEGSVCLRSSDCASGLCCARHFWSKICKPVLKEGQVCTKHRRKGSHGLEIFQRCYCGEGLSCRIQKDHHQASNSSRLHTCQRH
Sequence of Left-right determination factor 2 (Homo sapiens) (O00292 whole entry, looked up): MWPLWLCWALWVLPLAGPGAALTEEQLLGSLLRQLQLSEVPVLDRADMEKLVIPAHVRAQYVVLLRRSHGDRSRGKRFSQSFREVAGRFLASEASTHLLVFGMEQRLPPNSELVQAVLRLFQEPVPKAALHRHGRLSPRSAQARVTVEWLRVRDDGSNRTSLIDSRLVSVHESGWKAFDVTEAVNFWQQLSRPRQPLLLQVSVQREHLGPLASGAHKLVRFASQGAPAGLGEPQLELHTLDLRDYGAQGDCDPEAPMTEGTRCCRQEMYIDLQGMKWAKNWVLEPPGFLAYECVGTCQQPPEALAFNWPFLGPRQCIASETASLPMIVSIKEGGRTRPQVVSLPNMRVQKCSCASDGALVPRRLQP
Sequence of Follistatin-related protein 3 (Homo sapiens) (O95633 whole entry, looked up): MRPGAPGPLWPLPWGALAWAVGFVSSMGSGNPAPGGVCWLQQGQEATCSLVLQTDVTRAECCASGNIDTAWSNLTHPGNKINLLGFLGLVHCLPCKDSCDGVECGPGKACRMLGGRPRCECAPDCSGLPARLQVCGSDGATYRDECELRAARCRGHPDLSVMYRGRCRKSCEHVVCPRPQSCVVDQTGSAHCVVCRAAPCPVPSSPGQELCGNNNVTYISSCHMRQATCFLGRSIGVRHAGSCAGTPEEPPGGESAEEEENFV
Sequence of Fibroblast growth factor 10 (Homo sapiens) (O15520 whole entry, looked up): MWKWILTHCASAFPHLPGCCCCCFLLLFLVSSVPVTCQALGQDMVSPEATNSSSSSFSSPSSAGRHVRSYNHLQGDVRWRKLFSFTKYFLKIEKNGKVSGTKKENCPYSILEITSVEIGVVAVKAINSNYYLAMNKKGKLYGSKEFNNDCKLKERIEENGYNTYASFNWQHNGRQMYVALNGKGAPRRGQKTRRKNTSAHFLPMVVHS

| SMILES | composite z-score [1] | composite z-score [2] | composite z-score [3] | z-score [4] | composite z-score [5] | composite z-score [6] | composite z-score [7] | composite z-score [8] | composite z-score [9] | composite z-score [10] | composite z-score [11] | z-score [12] | composite z-score [13] | composite z-score [14] | composite z-score [15] | composite z-score [16] | composite z-score [17] | composite z-score [18] | composite z-score [19] | composite z-score [20] |
| --- | --- | --- | --- | --- | --- | --- | --- | --- | --- | --- | --- | --- | --- | --- | --- | --- | --- | --- | --- | --- |
| CN(C)CCCC[C@@H]1NC(=O)[C@H]2C[C@@H](C(=O)O)[C@@H](c3ccc(O)cc3)N2C1=O | 2.03 | 2.45 | 1.64 | -1.28 (inactive) | 1.55 | 1.44 | 1.85 | 1.53 | 2.03 | 1.98 | 1.55 | -0.0575 | 1.62 | 2.44 | 1.23 | 0.866 | 1.5 | 3 | 4.54 | 3.2 |
| CC(C)NC(=O)[C@@H]1c2ccccc2C(=O)N(Cc2ccc(OC(F)(F)F)cc2)[C@H]1c1ccc(CO)cc1 | 0.471 | 1.21 | 0.696 | -0.211 (inactive) | 1.25 | 1.3 | 0.272 | 1.37 | 0.657 | 0.237 | 0.973 | -0.779 | 0.39 | 0.1 | -0.126 | 0.265 | 0.637 | -0.486 | 0.673 | 0.589 |
| O=C1C2C=CC(C(O)c3c(F)cccc3Cl)N(Nc3ccc([N+](=O)[O-])cc3)C2C(=O)N1c1ccccc1 (stereo not given) | 0.77 | -0.124 | -0.0918 | -0.108 (inactive) | 1.2 | 1.27 | 0.518 | 1.45 | 0.875 | 0.191 | 1.41 | 0.128 | 0.563 | 2.16 | 0.132 | -0.0222 | 0.23 | 0.803 | 1.6 | 0.676 |
| Cc1ccc(S[C@]2(C(=O)NCCCN(C)C)CC(=O)N(Cc3ccccc3C(F)(F)F)[C@@H]2c2ccc(CO)cc2I)cc1 | 1.18 | -0.473 | -0.464 | -0.425 (inactive) | -0.54 | -0.605 | -1.04 | -0.402 | -1.25 | 0.812 | 0.545 | -2.37 | -1.17 | -0.252 | 0.236 | 0.264 | -0.403 | 1.27 | 0.28 | -0.0365 |
| COC(=O)[C@]1(CCC(=O)OC(C)(C)C)N=C(c2ccc(OCCCO)cc2)O[C@@H]1c1ccccc1N=[N+]=[N-] | 0.911 | 0.254 | 0.855 | -0.229 (inactive) | 0.49 | -0.107 | -0.287 | 0.168 | -0.281 | 0.809 | 0.892 | -2.05 | -0.557 | -0.175 | -0.875 | 0.0403 | -0.119 | 0.504 | 0.468 | 0.302 |
| C=CCC(OC(C)=O)[C@@H]1[C@@H](N(Cc2cccc3ccccc23)C(=O)c2ccc(-c3ccccc3)cc2)c2cc(OCCCO)ccc2N1C(=O)Cc1ccc2ccccc2c1 (stereo not given in full) | -0.121 | -0.0459 | 0.428 | -1.08 (inactive) | -0.179 | -0.328 | -0.0303 | 0.228 | -0.624 | 0.45 | -0.515 | -0.105 | -0.181 | 0.858 | 0.912 | 0.0399 | 0.0278 | -0.0773 | 0.438 | 0.106 |
| CC(C)C[C@@H]1NC(=O)[C@@]23C(=O)N[C@@H](Cc4ccccc4)C2[C@H](C)[C@@]2(C)O[C@H]2C3/C=C/C/C=C\CNC(=O)CNC1=O (stereo not given in full) | 1.19 | -0.268 | -0.51 | 0.103 (inactive) | 0.452 | 0.202 | 0.127 | 0.768 | 0.268 | 1.4 | 0.346 | 0.349 | 0.259 | -0.535 | -0.963 | -0.0478 | -0.138 | -0.125 | 0.189 | 0.49 |
| C=C(/C(=C/C[C@@H](OC(C)=O)c1cccc(OCCO)c1)c1cnc2ccccc2c1)C(C)C | 0.85 | -0.268 | 0.0363 | -0.664 (inactive) | 0.706 | 0.612 | 0.324 | 1.37 | 0.625 | 1.56 | 0.858 | -1.96 | 0.54 | -0.24 | -0.51 | -0.0045 | -0.0709 | -0.326 | 1.02 | 1.3 |
| COc1ccc(C(=O)Nc2ccc3c(c2)[C@@]2(O[C@H](CCO)[C@@H]([Si](C)(C)c4ccc(OC)cc4)[C@@H]2C)C(=O)N3Cc2ccccc2)cc1 | 0.578 | -0.267 | 0.546 | -4.86 (inactive) | 0.517 | 0.369 | 0.252 | 0.527 | 0.27 | 1.17 | 1.28 | -5.23 | 0.219 | 0.397 | 0.238 | -0.0599 | -0.0782 | 0.56 | 0.518 | 0.399 |
| O=C1N(CCS(=O)(=O)c2ccccc2)c2ccccc2C[C@]12N=C(c1ccc(OCCCO)cc1)O[C@@H]2c1ccccc1 | 1.23 | 0.924 | 0.775 | 0.276 (inactive) | 1.02 | 1.19 | 0.468 | 1.34 | 1.01 | 0.865 | 1.42 | -1.74 | 0.845 | 2.28 | 0.565 | 0.0704 | -0.0146 | 0.217 | 1.93 | 1.91 |
| CCOC(=O)C1=CCC(c2cc3ccccc3[nH]2)N(CCN2CC(C(=O)OCC)=CCC2c2cc3ccccc3[nH]2)C1 (stereo not given) | 0.497 | 0.237 | 0.368 | -1.3 (inactive) | 0.631 | 1.03 | 0.149 | 0.673 | 0.0665 | 1.14 | 1.34 | -1.87 | 0.0083 | 0.884 | -0.608 | -0.0203 | 0.0639 | 0.302 | 0.0389 | 0.927 |
| NC(=O)NCC#Cc1ccc2c(c1)[C@]1(C(=O)N2)[C@H](c2ccc(OCCO)cc2)N2[C@H](c3ccccc3)[C@H](c3ccccc3)OC(=O)[C@H]2[C@@H]1C(=O)NC[C@H](O)c1ccccc1 | 1.24 | 0.0619 | 0.909 | 0.199 (inactive) | 0.131 | -0.708 | -0.256 | -0.216 | -0.229 | 0.902 | 1.01 | -1.27 | -0.375 | 0.0317 | -0.194 | -0.0572 | -0.367 | -0.559 | 0.727 | 0.502 |
| COCCCNC(=O)[C@@]1(CCC(=O)OC(C)(C)C)COC(c2ccc(OCCCO)cc2)=N1 | 1.64 | 0.117 | 0.523 | -1.09 (inactive) | 0.693 | 0.986 | -0.106 | 0.219 | -0.0833 | 0.64 | 1.48 | -1.11 | -0.148 | -0.664 | -0.0486 | -0.124 | -0.0169 | -0.603 | 2.01 | 0.778 |
| COC(=O)[C@@]1(Cc2ccc(F)cc2)[C@H]2c3cc(C(=O)N4CCCC4)n(Cc4ccccn4)c3C[C@H]2CN1C(=O)c1ccccc1 | 0.919 | 0.757 | 1.08 | -1.88 (inactive) | 0.426 | 0.453 | 0.214 | 0.156 | -0.398 | 0.855 | 1.42 | -1.73 | -0.649 | 1.36 | 0.652 | 0.139 | 0.704 | 0.874 | 1.33 | 0.23 |
| COCCOC(=O)N1C(=O)[C@@]2(c3ccccc31)[C@H](c1ccc(O)cc1)N1[C@H](c3ccccc3)[C@H](c3ccccc3)OC(=O)[C@H]1[C@@H]2C(=O)N1CCCCCCC1 | 1.81 | 2.94 | 1.68 | -0.682 (inactive) | 1.39 | 1.37 | 1.76 | 1.69 | 2.31 | 1.96 | 1.34 | -2.23 | 1.51 | 2.52 | 1.34 | 0.65 | 3.03 | 3.42 | 4.5 | 3.04 |
| CC(C)C(=C=CC[C@H](O)c1ccccc1OCCO)C[C@H](O)COCc1ccccc1 | 1.63 | -0.293 | -0.0177 | -0.114 (inactive) | 0.444 | -0.409 | -0.593 | -0.428 | -0.42 | 0.482 | 0.257 | -1.88 | -0.274 | 0.444 | -0.457 | -0.128 | -0.0681 | -0.391 | -0.251 | 0.257 |

From PubChem BioAssay
